PubChem BioAssay (Tox21)
Values joined by “and” are separate entries in the source; they are usually repeats but may differ in a detail not shown here. Equal entries are not always repeated. Inconclusive results are not listed. The source holds several records for some structures; these can differ, active in one and inactive in another. Active and inactive are the calls of the source. Calls come from the whole dose curve; as a rule, active = well fitted inhibition curve with a large enough effect in the repeat runs; inconclusive = weak or mixed curves; inactive = no such curve, though single readings can be large or run the other way.
% is set by controls: 0 for no effect and ±100 for the full control effect; potency is the fitted concentration of half-maximal effect.

These compounds were tested against Cytochrome P450 2C19 (Homo sapiens) (UniProt P33261) (assay: Cytochrome P450 Family 2 Subfamily C Member 19 (CYP2C19) small molecule antagonists: luciferase reporter qHTS assay (AID 1671197; note: nearly all actives have a fitted effect of over 65% in size)). Settings: P450-Glo CYP2C19 enzyme, luciferin luminescence, 1 h; series mostly up to 115 µM; activity change, negative = inhibition: at the top concentration.
Sequence of Cytochrome P450 2C19 (Homo sapiens) (P33261 whole entry, looked up): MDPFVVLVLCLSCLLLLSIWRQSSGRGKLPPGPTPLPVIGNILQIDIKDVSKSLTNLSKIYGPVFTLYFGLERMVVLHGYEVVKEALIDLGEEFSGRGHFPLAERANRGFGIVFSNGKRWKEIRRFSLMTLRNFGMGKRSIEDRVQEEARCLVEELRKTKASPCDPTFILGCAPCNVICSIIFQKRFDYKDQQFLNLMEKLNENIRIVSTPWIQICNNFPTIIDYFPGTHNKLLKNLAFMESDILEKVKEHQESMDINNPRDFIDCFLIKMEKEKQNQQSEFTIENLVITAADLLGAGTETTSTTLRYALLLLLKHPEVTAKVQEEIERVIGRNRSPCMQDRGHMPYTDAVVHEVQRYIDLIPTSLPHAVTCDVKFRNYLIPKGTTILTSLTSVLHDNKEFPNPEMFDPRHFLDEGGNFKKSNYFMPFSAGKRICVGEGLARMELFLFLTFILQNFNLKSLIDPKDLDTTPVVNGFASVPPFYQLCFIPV
Outline: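 Relative luminescence units recorded 20 min after the detection reagent stopped a 1 h, 37C CYP2C19 reaction on proluciferin substrate, which was started by NADPH regeneration following 10 min room-temperature compound preincubation; ketoconazole positive control.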
For `[O-]/[N+](=N\O)c1ccccc1`, the Potency was 62.7 µM (active) and 39.9 µM (active). For `C[C@]12CC[C@@H]3c4ccc(O)cc4CC[C@H]3[C@@H]1CC[C@H]2O`, the Potency was 4.06 µM (active) and 17.8 µM (active). In the case of `COc1ccc(-c2coc3cc(O)cc(O)c3c2=O)cc1`, the Potency is reported as 20.2 µM (active) and 28.3 µM (active). `CCC/C=C/C=O` was tested, and the Potency was 19.5 µM (active). `OCCNCCO` was tested, and the Potency was “inactive”. In the case of `c1ccc2cc3ccccc3cc2c1`, the Potency is reported as 41.2 µM (active) and 79.6 µM (active). With `CC1(C)C(C=C(Cl)Cl)C1C(=O)OCc1cccc(Oc2ccccc2)c1` (stereo unspecified) the Potency was 7.91 µM (active) and 3.17 µM (active). `C=CC(C)(O)CCC=C(C)C` (stereo unspecified) was tested, and the “activity change, negative = inhibition” value was -23.5% (inactive). In the case of `C[C@]12CC[C@@H]3c4ccc(O)cc4CC[C@H]3[C@@H]1CC[C@@H]2O`, the Potency is reported as 7.95 µM (active) and 5.64 µM (active). With `Cc1cccc(Nc2ccccc2C(=O)O)c1C` the Potency was “inactive”. In the case of `CC(C)=CCO`, the Potency is reported as “inactive”. With `O=C(O)CCCCCCCCCCCC(=O)O` the Potency was 17.6 µM (active) and 39.9 µM (active). For `CCCCCCCCCCCCCO`, the Potency was 71.8 µM (active) and 36.9 µM (active). For `C=C[C@@]1(C)CC(=O)[C@]2(O)[C@@]3(C)[C@@H](O)CCC(C)(C)[C@@H]3[C@H](O)[C@H](OC(C)=O)[C@@]2(C)O1`, the Potency was 39.9 µM (active). For `CN(Cc1cnc2nc(N)nc(N)c2n1)c1ccc(C(=O)N[C@@H](CCC(=O)O)C(=O)O)cc1`, the Potency was “inactive”. For `CC(C)(C)c1cccc(C(C)(C)C)c1O`, the Potency was 55.1 µM (active) and inactive. In the case of `O=C1OC2(c3ccccc31)c1cc(I)c(O)c(I)c1Oc1c2cc(I)c(O)c1I`, the Potency is reported as 56.5 µM (active) and 18 µM (active) and 5.43 µM (active). With `Nc1ccc(O)c(N)c1` the Potency was 35.3 µM (active) and 35.6 µM (active). `COC(=O)C(C)Oc1ccc(Oc2ncc(C(F)(F)F)cc2Cl)cc1` (stereo unspecified) was tested, and the Potency was 40.4 µM (active) and 39.9 µM (active). For `CC(C)[N+](C)(CCOC(=O)C1c2ccccc2Oc2ccccc21)C(C)C`, the Potency was “inactive”. For `CC(=O)[C@H]1CC[C@H]2[C@@H]3CC=C4C[C@@H](O)CC[C@]4(C)[C@H]3CC[C@]12C`, the Potency was “inactive”. With `O=S1(=O)CCCO1` the Potency was “inactive”. In the case of `CN(C)/N=N/c1nc[nH]c1C(N)=O`, the Potency is reported as “inactive”. For `CCC(Cc1c(I)cc(I)c(N)c1I)C(=O)O` (stereo unspecified), the “activity change, negative = inhibition” value was -0.719% [at 52.9 µM] (inactive). With `c1ccc2ncccc2c1` the Potency was “inactive”. For `COC(=O)c1ccc(C)cc1`, the Potency was “inactive”.

Each compound was assayed against Cytochrome P450 2C9 (Homo sapiens) (UniProt P11712) (assay: Cytochrome P450 Family 2 Subfamily C Member 9 (CYP2C9) small molecule antagonists: luciferase reporter qHTS assay (AID 1671198; note: nearly all actives have a fitted effect of over 50% in size)). Settings: P450-Glo CYP2C9 enzyme assay, luciferin luminescence; series mostly up to 115 µM; activity change, negative = inhibition: at the top concentration.
Sequence of Cytochrome P450 2C9 (Homo sapiens) (P11712 whole entry, looked up): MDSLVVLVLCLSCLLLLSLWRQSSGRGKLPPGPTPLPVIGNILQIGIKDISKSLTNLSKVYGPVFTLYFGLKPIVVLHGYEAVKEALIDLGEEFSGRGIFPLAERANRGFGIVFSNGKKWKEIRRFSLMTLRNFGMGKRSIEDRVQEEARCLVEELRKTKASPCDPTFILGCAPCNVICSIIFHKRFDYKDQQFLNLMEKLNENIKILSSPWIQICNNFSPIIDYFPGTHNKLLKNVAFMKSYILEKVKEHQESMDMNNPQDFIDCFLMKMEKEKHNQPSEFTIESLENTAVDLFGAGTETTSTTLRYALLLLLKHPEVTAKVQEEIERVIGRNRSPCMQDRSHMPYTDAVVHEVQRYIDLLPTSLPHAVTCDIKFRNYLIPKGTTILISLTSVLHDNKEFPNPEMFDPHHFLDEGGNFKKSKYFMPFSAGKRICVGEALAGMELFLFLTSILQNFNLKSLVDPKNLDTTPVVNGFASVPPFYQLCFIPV
Outline: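 CYP2C9 activity was measured with a P450-Glo proluciferin substrate. Enzyme–substrate mix was held with compound for 10 min at room temperature, then NADPH regeneration solution was added for 1 h at 37C. Luciferin product was read as luminescence.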
`C[C@]12CC[C@@H]3c4ccc(O)cc4CC[C@H]3[C@@H]1CC[C@H]2O` was tested, and the Potency was 11.4 µM (active) and inactive. With `CC1(C)C(C=C(Cl)Cl)C1C(=O)OCc1cccc(Oc2ccccc2)c1` (stereo unspecified) the Potency was 15.8 µM (active) and 8.94 µM (active). With `C[C@]12CC[C@@H]3c4ccc(O)cc4CC[C@H]3[C@@H]1CC[C@@H]2O` the Potency was “inactive”. `Cc1cccc(Nc2ccccc2C(=O)O)c1C` was tested, and the Potency was 31.7 µM (active) and 30.9 µM (active). `Nc1ccc(O)c(N)c1` was tested, and the Potency was 35.3 µM (active) and 71 µM (active). With `COC(=O)C(C)Oc1ccc(Oc2ncc(C(F)(F)F)cc2Cl)cc1` (stereo unspecified) the Potency was “inactive”. In the case of `CC(C)[N+](C)(CCOC(=O)C1c2ccccc2Oc2ccccc21)C(C)C`, the Potency is reported as “inactive”. For `O=S1(=O)CCCO1`, the Potency was “inactive”. With `NCCN` the “activity change, negative = inhibition” value was -7.59% (inactive). `CCC(Cc1c(I)cc(I)c(N)c1I)C(=O)O` (stereo unspecified) was tested, and the Potency was 30.7 µM (active) and 30.9 µM (active). With `[Na+]` the Potency was “inactive”. For `COC(=O)c1ccc(C)cc1`, the Potency was “inactive”. For `C[C@]12C=CC(=O)C=C1CC[C@H]1[C@@H]3C[C@@H](O)[C@](O)(C(=O)CO)[C@@]3(C)C[C@H](O)[C@@]12F`, the Potency was 20 µM (active).

The compounds below were run against Cytochrome P450 1A2 (Homo sapiens) (UniProt P05177) (assay: Cytochrome P450 Family 1 Subfamily A Member 2 (CYP1A2) small molecule antagonists: luciferase reporter qHTS assay (AID 1671199; note: nearly all actives have a fitted effect of over 50% in size)). Settings: P450-Glo CYP1A2 enzyme, luciferin luminescence, 1 h; series mostly up to 115 µM; activity change, negative = inhibition: at the top concentration.
Sequence of Cytochrome P450 1A2 (Homo sapiens) (P05177 whole entry, looked up): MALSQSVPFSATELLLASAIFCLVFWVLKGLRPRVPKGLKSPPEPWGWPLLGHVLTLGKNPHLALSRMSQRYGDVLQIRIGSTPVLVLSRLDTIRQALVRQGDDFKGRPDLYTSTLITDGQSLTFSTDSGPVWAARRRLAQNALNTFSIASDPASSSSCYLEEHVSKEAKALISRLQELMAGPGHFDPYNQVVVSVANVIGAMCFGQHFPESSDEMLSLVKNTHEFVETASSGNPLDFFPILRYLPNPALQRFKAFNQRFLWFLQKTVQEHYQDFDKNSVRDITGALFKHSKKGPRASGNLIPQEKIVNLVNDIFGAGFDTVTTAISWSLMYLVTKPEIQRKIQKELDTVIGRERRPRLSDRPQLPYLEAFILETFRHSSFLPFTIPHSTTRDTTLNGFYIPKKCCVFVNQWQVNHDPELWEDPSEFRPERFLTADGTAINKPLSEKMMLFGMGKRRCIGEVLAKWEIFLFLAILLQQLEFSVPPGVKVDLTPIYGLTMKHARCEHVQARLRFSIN
Outline: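 Inhibition of CYP1A2 conversion of proluciferin to luciferin, detected by luminescence. Reaction run 1 h at room temperature with NADPH regeneration after brief compound preincubation.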
In the case of `[O-]/[N+](=N\O)c1ccccc1`, the Potency is reported as 22.2 µM (active) and 25.2 µM (active). For `COc1ccc(-c2coc3cc(O)cc(O)c3c2=O)cc1`, the Potency was 32 µM (active) and 35.6 µM (active). For `CCC/C=C/C=O`, the “activity change, negative = inhibition” value was -22.4% (inactive). With `c1ccc2cc3ccccc3cc2c1` the Potency was 653 nM (active) and 502 nM (active). `C=CC(C)(O)CCC=C(C)C` (stereo unspecified) was tested, and the “activity change, negative = inhibition” value was -7.71% (inactive). For `CC(C)=CCO`, the “activity change, negative = inhibition” value was -11.8% (inactive). For `NC[C@H](O)c1ccc(O)c(O)c1`, the Potency was “inactive”. For `CCCCCCCCCCCCCO`, the Potency was “inactive and 26.1 µM (active)”. With `C=C[C@@]1(C)CC(=O)[C@]2(O)[C@@]3(C)[C@@H](O)CCC(C)(C)[C@@H]3[C@H](O)[C@H](OC(C)=O)[C@@]2(C)O1` the Potency was “inactive”. `CN(Cc1cnc2nc(N)nc(N)c2n1)c1ccc(C(=O)N[C@@H](CCC(=O)O)C(=O)O)cc1` was tested, and the Potency was “inactive”. With `CC(C)(C)c1cccc(C(C)(C)C)c1O` the Potency was 39 µM (active) and 63.3 µM (active). For `CC(=O)[C@H]1CC[C@H]2[C@@H]3CC=C4C[C@@H](O)CC[C@]4(C)[C@H]3CC[C@]12C`, the Potency was “inactive”. `CN(C)/N=N/c1nc[nH]c1C(N)=O` was tested, and the Potency was “inactive and 34.7 µM (active)”. In the case of `NCCN`, the “activity change, negative = inhibition” value is reported as -3.98% (inactive). `c1ccc2ncccc2c1` was tested, and the Potency was “inactive and 35.6 µM (active)”. In the case of `C=C[C@H]1CN2CC[C@H]1C[C@@H]2[C@@H](O)c1ccnc2ccc(OC)cc12`, the Potency is reported as “inactive”. In the case of `C[C@]12C=CC(=O)C=C1CC[C@H]1[C@@H]3C[C@@H](O)[C@](O)(C(=O)CO)[C@@]3(C)C[C@H](O)[C@@]12F`, the Potency is reported as “inactive”.
